Reference: paper PMC12820563, “FoxP3 forms a head-to-head dimer in vivo and stabilizes its multimerization on adjacent microsatellites”
Whole data set: some 16,000 sequences, median “rpm ratio (pull-down/input)” near 0.94, cut for the highest 2% near 1.7. This excerpt belongs to a sample that is enriched for the highest values.

biological target: T1, MBP-FoxP1dN (Mus musculus, UniProt P58462 326-579); test: PD-seq (MBP pull-down with sequencing); 20 mM Tris-HCl pH 7.5, 100 mM NaCl, 1.5 mM MgCl2, 0.4 uM protein, 0.1 uM dsDNA library, 30 min, room temperature, amylose pull-down; high values mean tight binding; details: protein: recombinant; tags: His6-MBP; chain copies: 2; dsDNA, one strand shown
T1 sequence: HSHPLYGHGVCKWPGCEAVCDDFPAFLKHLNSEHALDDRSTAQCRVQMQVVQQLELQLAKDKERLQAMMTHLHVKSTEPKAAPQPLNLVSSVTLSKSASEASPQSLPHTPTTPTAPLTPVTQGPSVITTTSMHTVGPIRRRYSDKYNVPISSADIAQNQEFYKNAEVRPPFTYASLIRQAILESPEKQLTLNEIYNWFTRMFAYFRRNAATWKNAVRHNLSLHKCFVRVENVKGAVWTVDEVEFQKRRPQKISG
Procedure, shortened: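 In Tris pH 7.5 buffer with NaCl and MgCl2, 0.4 µM His6-MBP-tagged mouse FoxP3 or FoxP1 fragment lacking the N-terminus, from E. coli, met 0.1 µM Klenow-filled double-stranded degenerate DNA library for 30 min at room temperature. Three washes on amylose resin followed capture of the complexes, then proteinase K release of DNA, PCR barcoding and Illumina sequencing. Binding is taken as pooled-replicate reads-per-million enrichment of pull-down relative to input.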

| Sequence | binding signal |
| --- | --- |
| GATGATTGTTCTCCCAGCTGATGAATTAAAGAGTTCGAGTAAACAAATTTTCCTAATCTTTCTGTTCAAGCGCCATCTAC | 0.941 RPM ratio (pull-down/input) |
| GATGATTGTTCTCCCAGCTGATGAATTTTTGGTTTCGAGTAAACAAATTTTCCTAATCTTTCTGTTCAAGCGCCATCTAC | 0.984 RPM ratio (pull-down/input) |
| GATGATTGTTCTCCCAGCTGATGAATTCCGAGAGTCGAGTAAACAAATTTTCCTAATCTTTCTGTTCAAGCGCCATCTAC | 0.749 RPM ratio (pull-down/input) |
| GATGATTGTTCTCCCAGCTGATGAATTAGTGCAGTCGAGTAAACAAATTTTCCTAATCTTTCTGTTCAAGCGCCATCTAC | 0.937 RPM ratio (pull-down/input) |
| GATGATTGTTCTCCCAGCTGATGAATTTTAGAGCTCGAGTAAACAAATTTTCCTAATCTTTCTGTTCAAGCGCCATCTAC | 0.77 RPM ratio (pull-down/input) |
| GATGATTGTTCTCCCAGCTGATGAATTGGTATTCTCGAGTAAACAAATTTTCCTAATCTTTCTGTTCAAGCGCCATCTAC | 1.02 RPM ratio (pull-down/input) |
| GATGATTGTTCTCCCAGCTGATGAATTGCTGTTTTCGAGTAAACAAATTTTCCTAATCTTTCTGTTCAAGCGCCATCTAC | 2.45 RPM ratio (pull-down/input) |
| GATGATTGTTCTCCCAGCTGATGAATTATGTTTATCGAGTAAACAAATTTTCCTAATCTTTCTGTTCAAGCGCCATCTAC | 2.99 RPM ratio (pull-down/input) |
| GATGATTGTTCTCCCAGCTGATGAATTTCATGTTTCGAGTAAACAAATTTTCCTAATCTTTCTGTTCAAGCGCCATCTAC | 0.998 RPM ratio (pull-down/input) |
| GATGATTGTTCTCCCAGCTGATGAATTTCTCTATTCGAGTAAACAAATTTTCCTAATCTTTCTGTTCAAGCGCCATCTAC | 0.936 RPM ratio (pull-down/input) |
| GATGATTGTTCTCCCAGCTGATGAATTGATTACATCGAGTAAACAAATTTTCCTAATCTTTCTGTTCAAGCGCCATCTAC | 1.58 RPM ratio (pull-down/input) |
| GATGATTGTTCTCCCAGCTGATGAATTCTCTTCATCGAGTAAACAAATTTTCCTAATCTTTCTGTTCAAGCGCCATCTAC | 0.886 RPM ratio (pull-down/input) |
| GATGATTGTTCTCCCAGCTGATGAATTGTTTTTATCGAGTAAACAAATTTTCCTAATCTTTCTGTTCAAGCGCCATCTAC | 2.19 RPM ratio (pull-down/input) |
| GATGATTGTTCTCCCAGCTGATGAATTACTACTATCGAGTAAACAAATTTTCCTAATCTTTCTGTTCAAGCGCCATCTAC | 1.24 RPM ratio (pull-down/input) |
| GATGATTGTTCTCCCAGCTGATGAATTTGTTGCATCGAGTAAACAAATTTTCCTAATCTTTCTGTTCAAGCGCCATCTAC | 1.84 RPM ratio (pull-down/input) |
| GATGATTGTTCTCCCAGCTGATGAATTTCCGTCGTCGAGTAAACAAATTTTCCTAATCTTTCTGTTCAAGCGCCATCTAC | 0.841 RPM ratio (pull-down/input) |

| Sequence | binding signal |
| --- | --- |
| GATGATTGTTCTCCCAGCTGATGAATTCTTATTATCGAGTAAACAAATTTTCCTAATCTTTCTGTTCAAGCGCCATCTAC | 1.6 RPM ratio (pull-down/input) |
| GATGATTGTTCTCCCAGCTGATGAATTTCTGTTTTCGAGTAAACAAATTTTCCTAATCTTTCTGTTCAAGCGCCATCTAC | 2.32 RPM ratio (pull-down/input) |
| GATGATTGTTCTCCCAGCTGATGAATTTCGCCAGTCGAGTAAACAAATTTTCCTAATCTTTCTGTTCAAGCGCCATCTAC | 0.805 RPM ratio (pull-down/input) |
| GATGATTGTTCTCCCAGCTGATGAATTGGCTATGTCGAGTAAACAAATTTTCCTAATCTTTCTGTTCAAGCGCCATCTAC | 0.854 RPM ratio (pull-down/input) |
| GATGATTGTTCTCCCAGCTGATGAATTATTTATATCGAGTAAACAAATTTTCCTAATCTTTCTGTTCAAGCGCCATCTAC | 1.75 RPM ratio (pull-down/input) |
| GATGATTGTTCTCCCAGCTGATGAATTCTTGTGTTCGAGTAAACAAATTTTCCTAATCTTTCTGTTCAAGCGCCATCTAC | 1.6 RPM ratio (pull-down/input) |
| GATGATTGTTCTCCCAGCTGATGAATTTTTGACGTCGAGTAAACAAATTTTCCTAATCTTTCTGTTCAAGCGCCATCTAC | 0.91 RPM ratio (pull-down/input) |
| GATGATTGTTCTCCCAGCTGATGAATTTAGATGCTCGAGTAAACAAATTTTCCTAATCTTTCTGTTCAAGCGCCATCTAC | 1.78 RPM ratio (pull-down/input) |
| GATGATTGTTCTCCCAGCTGATGAATTGTTGTTATCGAGTAAACAAATTTTCCTAATCTTTCTGTTCAAGCGCCATCTAC | 2.91 RPM ratio (pull-down/input) |
| GATGATTGTTCTCCCAGCTGATGAATTGGAATATTCGAGTAAACAAATTTTCCTAATCTTTCTGTTCAAGCGCCATCTAC | 0.93 RPM ratio (pull-down/input) |
| GATGATTGTTCTCCCAGCTGATGAATTCTGTTATTCGAGTAAACAAATTTTCCTAATCTTTCTGTTCAAGCGCCATCTAC | 1.78 RPM ratio (pull-down/input) |
| GATGATTGTTCTCCCAGCTGATGAATTTGTTTGATCGAGTAAACAAATTTTCCTAATCTTTCTGTTCAAGCGCCATCTAC | 1.47 RPM ratio (pull-down/input) |
| GATGATTGTTCTCCCAGCTGATGAATTCTGCGCGTCGAGTAAACAAATTTTCCTAATCTTTCTGTTCAAGCGCCATCTAC | 0.978 RPM ratio (pull-down/input) |
| GATGATTGTTCTCCCAGCTGATGAATTAGCTCAGTCGAGTAAACAAATTTTCCTAATCTTTCTGTTCAAGCGCCATCTAC | 0.833 RPM ratio (pull-down/input) |
| GATGATTGTTCTCCCAGCTGATGAATTTGCAGTTTCGAGTAAACAAATTTTCCTAATCTTTCTGTTCAAGCGCCATCTAC | 1.02 RPM ratio (pull-down/input) |
| GATGATTGTTCTCCCAGCTGATGAATTTTTTAGGTCGAGTAAACAAATTTTCCTAATCTTTCTGTTCAAGCGCCATCTAC | 0.925 RPM ratio (pull-down/input) |
